The values below come from PubChem BioAssay AID624416 (The Scripps Research Institute Molecular Screening Center, 2012).

Hit rate of the full screen: of about 360,000 compounds, about 1,500 (0.42%) were called active. This is one part of a sample in which actives are shown more often than they occur. A number with no mark means an inactive call. Rule as the data show it: active = inhibition above about 8.5%; inactive = the rest.

This test has as its system HIV-1 gp120 / PG9 antibody interaction. The test can be described thus: small molecules engaging PG9 antibody – biochemical, TR-FRET, primary screen (AID 624416). As to conditions: TR-FRET gp120-PG9 antibody binding; at 6.7 µM; active compounds read high. (In general: Time-resolved FRET reads energy transfer from a long-lived donor to a nearby acceptor.)
The term inhibition denotes the change of the read-out against control, counted positive when it falls. Turning to `CN1CCc2nc(SC(C(=O)O)c3ccccc3)c(C#N)c(-c3cccs3)c2C1` (configuration not stated), the inhibition was 1.9%. Next, `Cc1[nH]c2ccccc2c1CC(=O)Nc1ccc(Nc2cccnc2)c(-c2cccc(Cl)c2)c1`: 0.12%. Regarding `COC(=O)Cc1nnn2c1[C@H](C)[C@@H](OC)c1cc(Br)ccc1-2`, the inhibition is 0.07%. As for `Nc1nc2c(Br)ccc(Br)c2cc1C(=O)NCCc1ccccc1`, the inhibition was 3.73%. `C[C@@H]1CN([C@H](C)CO)C(=O)CCCn2cc(nn2)CO[C@H]1CN(C)C(=O)Nc1ccc(N2CCCCC2)cc1`: the inhibition is -2.61%. The figure for `CCOc1cc(C2C(C(=O)OC)=CN(C3CCCC3)C=C2C(=O)OC)cc(Br)c1O` is 62.6% (active).

As to `C[C@@H]1ON(C)[C@H]2C[C@H]3c4cc(N5CCOCC5)ccc4CCN3C[C@@H]12`, the inhibition is -1.04%. For the molecule `COc1ccc(CCNC(=O)CSc2nc(C)nc3c2oc2ccccc23)cc1OC`, the inhibition is -0.52%.

Turning to `Cc1ccc(-n2ncc3c2ncn2nc(-c4ccco4)nc32)c(C)c1`, the inhibition was 1.54%. The figure for `C=CCOc1cccc(C2C(C(=O)c3ccc(C)o3)=C(O)C(=O)N2CCN2CCOCC2)c1` (configuration not stated) is 2.96%; for `Cc1ccc2nc(CN(C)C(=O)[C@@H](Cc3ccccc3)NC(=O)[C@H]3O[C@@H](n4ccc(=O)[nH]c4=O)[C@H](O)[C@@H]3O)[nH]c2c1` it is -1.8%.

For the molecule `CCCN1C(=O)c2[nH]nc(-c3ccccc3)c2C1c1ccccc1` (configuration not stated), the inhibition was -1.03%. On to `COC(=O)[C@]12C[C@H](CC(=O)NCCC(C)C)C(=O)N(CCc3ccc(OC)c(OC)c3)C1=C[C@H](C(C)(C)C)O[C@@H]2C`, for which the inhibition was 0.69%. With `CCc1ccc(NC(=O)CSc2nnc(-c3cnccn3)n2Cc2ccco2)cc1`, the inhibition was 14.2% (active). As to `CCOc1ccccc1C(=O)N1CCC[C@@H]1C(=O)N1CCC[C@H]1C(=O)NCc1ccccc1`, the inhibition is 2.14%. Take `O=C1COc2ccc(C(=O)COC(=O)c3cccnc3Cl)cc2N1`: the inhibition is -1.31%. With `COC(=O)c1c(-c2ccc(OC)cc2)c2c(c3c4cc(OC)ccc4n(S(=O)(=O)c4ccc(F)cc4)c13)C(=O)N(C)C2`, the inhibition was 1.03%. As to `N#Cc1c(N)nc2c3c(sc(=N)c2c1N)NC(=O)CC3c1ccccc1Cl` (configuration not stated), the inhibition is 36.3% (active). For `O=C(N[C@H](C(=O)N1CCC[C@H]1C(=O)NCCc1ccccc1Cl)c1ccccc1)c1ccccc1`, the inhibition was 1.57%. `Nc1ccc(-c2nnc(-c3ccc(-c4ccccc4)cc3)o2)cc1`: the inhibition was 9.48% (active). Turning to `CC(=O)Nc1ccc(C(=O)CSc2nc3ccc(C)cc3[nH]2)cc1`, the inhibition is -0.81%. As for `OC(c1ccccc1)(c1ccccc1)C1CCN(CCCOc2ccc(-c3ccsc3)cc2)CC1`, the inhibition was 1.88%. Next, `CCOC(=O)c1cccc(NC(=O)CCn2nnc3ccccc32)c1`: 1.35%. Regarding `Cc1ccc2nc(-c3ccc(CN4CCC(n5cc(-c6ccccc6)[nH]c5=O)CC4)cc3)c(-c3ccccc3)nc2c1`, the inhibition was -0.32%. Consider `COC(=O)Cc1nnn2c1[C@H](C)[C@H](c1ccccc1Br)OCC2`, for which the inhibition was 1.33%.

Regarding `CC(C)N(c1ccccc1)c1ncnc(NCCC(=O)O)c1[N+](=O)[O-]`, the inhibition is -1.67%.

On to `COC(=O)Cc1nnn2c1[C@H](C)[C@H](c1ccccc1[N+](=O)[O-])OCC2`, for which the inhibition is 0.5%. Consider `O=C(Nc1cccc(S(=O)(=O)Nc2ccc(Cl)cc2)c1)c1ccc2c(c1)OCCO2`, for which the inhibition was 9.35% (active). Next, `Cc1ccccc1OCC(=O)Nc1nc(C)c(C(=O)N(C)C)s1`: 0.64%. The figure for `O=C1C(=O)N(CCN2CCOCC2)C(c2ccccn2)/C1=C(/O)c1ccc(Cl)cc1` (configuration not stated) is 0.67%; for `O=C(COc1ccc2c3c(c(=O)oc2c1)CCC3)NC1CCCCC1` it is -0.41%; for `COc1cccc(CNC(=O)[C@H]2CCCN2C(=O)[C@H]2CCCN2C(=O)C2CCCCC2)c1` it is 1.65%.

In the case of `CCc1ccc(C2=CC(=O)CC(C)(C)C2=O)cc1`, the inhibition is -0.98%. Take `COCCNc1nc(Nc2ccccc2Cl)c2sc(-c3ccccc3)cc2n1`: the inhibition was 1.58%. `Cc1cc(OC(=O)NCCc2ccc(F)cc2)ccc1F`: the inhibition is 0.4%. In the case of `O=C(COc1ccc2c3c(c(=O)oc2c1)CCCC3)NCC(O)c1ccccc1` (configuration not stated), the inhibition is 0.6%.

On to `COc1ccc(-c2ccccc2C2Cc3nnccc3CN2C(=O)Nc2ccccc2)cc1` (configuration not stated), for which the inhibition is -1.16%.

`COC(=O)C1=C(C)N(Cc2cccc(C(F)(F)F)c2)C(=NCc2ccccc2)NC1c1ccc(Cl)cc1` (configuration not stated): the inhibition was -1.36%. Turning to `Cc1cc(C#N)c(SCC(N)=O)nc1-c1ccc(F)cc1`, the inhibition is -0.54%. In the case of `O=C(NCc1ccccc1)[C@@H]1CCCN1C(=O)[C@H]1CCCN1C(=O)c1cccc(Cl)c1`, the inhibition was -0.83%. `C[C@H]1CN([C@@H](C)CO)C(=O)CCCn2nncc2CO[C@@H]1CN(C)C(=O)Nc1ccc(N2CCN(C)CC2)cc1`: the inhibition was -0.47%. With `CC(C)OCCCNC(=O)c1cc(Sc2ccc(F)cc2)nc2ccccc12`, the inhibition was 17.2% (active). With `C[C@H](O)[C@@H]1C(=O)N2CCc3c([nH]c4c(-c5ccc6c(c5)OCO6)cccc34)[C@@H]2C[C@@H]1N(C)C(=O)c1ccco1`, the inhibition is -1.4%. On to `CCOC(=O)c1c(C)[nH]c(C(=O)OCC(=O)c2ccc(OC)cc2OC)c1C`, for which the inhibition is 9.16% (active). Take `CSc1ncccc1C(=O)NCc1ccccc1Cl`: the inhibition was -1.41%. As to `COc1cc(N)c(Cl)cc1C(=O)OCC(=O)c1ccc2c(c1)NC(=O)CO2`, the inhibition is -0.01%. For `COc1ccc(-n2nnnc2SCC(=O)NCc2cccs2)cc1`, the inhibition was 0.22%. Consider `COC(=O)c1ccc(NC(=S)Nc2cccc(C)n2)cc1`, for which the inhibition was 17.4% (active).

As for `O=C(N=C1SC2CS(=O)(=O)CC2N1c1ccccc1)c1ccccc1` (configuration not stated), the inhibition is -0.55%.

Consider `CCOC(=O)c1c(C)[nH]c(C(=O)COc2ccc3c(c2)OCO3)c1C`, for which the inhibition is 3.13%.

Take `CC(=O)c1sc(NC(=O)CCCOc2ccccc2C)nc1C`: the inhibition was 12% (active).

Turning to `COc1cccc(-n2c(SCC(=O)c3c[nH]c4ccccc34)nc3ccccc3c2=O)c1`, the inhibition is 35.5% (active). Consider `COC(=O)c1ccc(NC(=S)NN2CCOCC2)cc1`, for which the inhibition was -2.64%.

With `C#CC(C)(C)NC(=O)c1cnc(-c2ccccc2)nc1-c1ccccc1`, the inhibition is -1.56%.

For `C=CCn1c(CCNC(=O)c2cccs2)n[nH]c1=S`, the inhibition is -0.83%.

With `COc1ccc(NC(=O)CSc2nnc(Cc3ccccc3)c(=O)n2N)cc1`, the inhibition is -0.48%. The figure for `C[C@@H](CN1C2=NC[C@@H](Cc3ccccc3)N2C[C@H]1Cc1ccc(O)cc1)NC(=O)CCC1CCCCC1` is -0.86%.

Consider `CN(C)C(=O)N1CCN(C(=O)[C@@H](Cc2ccccc2)NC(=O)[C@H]2O[C@@H](n3ccc(N)nc3=O)[C@H](O)[C@@H]2O)CC1`, for which the inhibition was -2.32%. Turning to `Cc1ccc(-c2cc(C(=O)NCc3cn(C)nc3C)c3cc(Br)ccc3n2)cc1`, the inhibition was 11.4% (active). With `C=CCn1c(=NC(=O)c2ccc(S(=O)(=O)N3CCCC3)cc2)sc2cc(NC(C)=O)ccc21`, the inhibition is 13% (active).

Turning to `C=CCOc1cccc(C2C(C(=O)c3ccc(C)o3)=C(O)C(=O)N2c2nnc(C)s2)c1` (configuration not stated), the inhibition is 2.85%. In the case of `Cc1nc2nc(SCC(=O)c3ccccc3)[nH]c2cc1Br`, the inhibition is 29.2% (active). Take `Cc1cc2c(nc1C)CCCN2C`: the inhibition was -1.95%.

As for `Cn1c(=S)sc2ccc3ccccc3c21`, the inhibition is 14.2% (active). Consider `COc1ccc(S(=O)(=O)N2CCC(C(=O)N3CCCC3)CC2)cc1C`, for which the inhibition was -0.08%. Take `COc1ccc(Cl)cc1NC(=O)CN1CCN(C(=O)N2CCOCC2)CC1`: the inhibition is 1.73%. `CCOc1cc(NC(=O)c2ccccc2C(=O)O)c(OCC)cc1NC(=O)c1ccccc1F`: the inhibition was -7.45%.

Regarding `CCCC(=O)Nc1cc(OCC)c(NC(=O)NC2CCCCC2)cc1OCC`, the inhibition was -1.64%. As to `CC(=O)c1cc(C#N)c(SCC(=O)Nc2nccs2)nc1C`, the inhibition is 15.3% (active). On to `O=C(Nc1c(Cl)c(C2CC2)nn1-c1ccccc1)C(Cl)(Cl)Cl`, for which the inhibition is 0.67%.

Take `CCOc1ccc(C2/C(=C(/O)c3ccc4c(c3)CC(C)O4)C(=O)C(=O)N2CCCn2ccnc2)cc1` (configuration not stated): the inhibition is 1.05%.

In the case of `CC(C)CNc1cccc2c1S(=O)(=O)N[C@H](CC(C)C)CO2`, the inhibition was -0.01%. Next, `O=C(COC(=O)c1cc2c(s1)CCCC2)NCc1ccccc1Cl`: -0.89%. In the case of `Cc1ccc(C)c(CN2CCC(CNC(=O)C3CCCN(c4ncnc5c4nc4n5CCCCC4)C3)CC2)c1` (configuration not stated), the inhibition is -0.22%. Next, `O=C1C(=O)N(CCCN2CCOCC2)C(c2ccc([N+](=O)[O-])cc2)/C1=C(\O)c1ccc2c(c1)OCCO2` (configuration not stated): -1.43%; `CC(C)C[C@H](NC(=O)CC1CCCC1)C(=O)N1CCC[C@H]1C(=O)NCc1ccccc1`: -0.84%; `c1ccc(Cc2ccc(OCCn3ccnc3)cc2)cc1`: -0.66%. The figure for `CCOC(=O)N1CCN(C(=O)C[C@H]2C[C@@]3(C(=O)OC)C(=C[C@H](C4CCCC4)O[C@@H]3C)N(Cc3ccccc3)C2=O)CC1` is -1.34%. As to `O=C(NCCc1ccccn1)c1cc(C(=O)C2CCCCC2)c[nH]1`, the inhibition is 10.2% (active). Next, `COC(=O)c1c(-c2ccc(OC)cc2)c2c(c3c4ccccc4n(S(=O)(=O)c4ccc(C)cc4)c13)C(=O)N(C)C2`: 0.17%. On to `CC[C@H](NC(=O)[C@H](Cc1ccccc1)NC(=O)[C@H]1O[C@@H](n2cnc3c(=O)[nH]c(N)nc32)[C@H](O)[C@@H]1O)c1ccccc1`, for which the inhibition was 1.17%. Consider `C#CCN([C@@H](C)C(=O)OCC)S(=O)(=O)c1ccc(Br)cc1F`, for which the inhibition is -1.25%.
